Source: PubChem BioAssay (NCATS)
Inconclusive results are not listed. Active and inactive are the calls of the source. Calls come from the whole dose curve; as a rule, active = well fitted curve in the direction sought with a large enough effect; inconclusive = small, poorly fitted or top-dose-only effect, or another doubt; inactive = no such curve, though single readings can be large; an effect the other way counts as inactive or inconclusive.

Legend:
[1] = Cell Viability - LYMP2-005 (AID 967); note: series mostly up to about 92 µM
In short: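 LYMP2-005 human lymphoblastoid cells (2500/well) were treated with compounds for 24 h at 37 C. Intracellular ATP was then measured by CellTiter-Glo luminescence after 30 min at room temperature. AC50 values came from Hill-equation fits of qHTS concentration-response data.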

[2] = Cell Viability - LYMP2-009 (AID 968); note: series mostly up to about 92 µM; nearly all actives have a fitted effect of over 55% in size
[3] = Cell Viability - LYMP2-011 (AID 969); note: nearly all actives have a fitted effect of over 60% in size
In short: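 Cytotoxicity qHTS with ATP content as read-out: lymphoblastoid cells (2500/well) exposed to compound for 24 h at 37 C, then luciferase luminescence measured. Concentration-response data fitted with the standard Hill equation to give AC50.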

[4] = Cell Viability - LYMP2-013 (AID 970); note: series mostly up to about 92 µM; nearly all actives have a fitted effect of over 55% in size
In short: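 qHTS cytotoxicity: ATP-dependent luminescence (CellTiter-Glo, 30 min room temperature) read after 24 h compound exposure at 37 C of 2500 LYMP2-013 lymphoblastoid cells per well. Concentration-response fitted with Hill equation to give AC50.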

[5] = Cell Viability - LYMP2-015 (AID 971); note: nearly all actives have a fitted effect of over 55% in size
In short: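 Cytotoxicity readout: decrease in intracellular ATP (CellTiter-Glo luminescence) in 2500 LYMP2-015 lymphoblastoid cells/well after 24 h compound exposure at 37 C. Concentration-response data fitted with the standard Hill equation to give AC50.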

[6] = Cell Viability - LYMP2-017 (AID 972); note: series mostly up to about 92 µM; nearly all actives have a fitted effect of over 55% in size
From the text: NIH Chemical Genomics Center [NCGC]
NIH Molecular Libraries Screening Centers Network [MLSCN]
National Institutes of Environmental Health Sciences [NIEHS]
National Toxicology Program [NTP]
We have developed a 1536-well cell-based assay for quantitative high throughput screening (qHTS) against a number of cell lines to determine in vitro cytotoxicity of small molecules. This particular assay uses a human lymphoblastoid cell line (LYMP2-017) purchased from Coriell Institute for Medical Research.
NCGC Assay Protocol Summary:
The CellTiter-Glo luminescent cell viability assay (Promega) is a homogeneous method to measure the number of viable cells in culture. The end point readout of this assay is based on quantitation of intracellular ATP, an indicator of metabolic activity, using the luciferase reaction. Luciferase catalyzes the oxidation of beetle Luciferin to oxyluciferin and light in the presence of ATP. The luminescent signal is proportional to amount of ATP present.
Using the CellTiter-Glo luminescent cell viability assay, the amount of cellular ATP was measured in the lymphoblastoid cell line with complete culture medium following compound treatment for 24 hours. The assay was performed in opaque white Kalypsys 1536-well plates. In the screen, tetraoctylammonium bromide was used as positive control. Library compounds were measured for their ability to cause acute toxicity in the cell line, as reflected by a decrease in intracellular ATP levels, in a concentration-dependent manner. […] AC50 values were determined from concentration-response data modeled with the standard Hill equation.
qHTS protocol for CellTiter Glo lymphoblastoid cellular assay
[Step] [Parameter] [Value] [Description]
1. Reagent; 5 uL; 2500 lymphoblastoid cells/well
2. Time; 5 hr; 37 C incubation
4. Controls; 23 nL; Tetraoctylammonium bromide 6.4pM to 92 uM
5. Time; 24 hr; 37 C incubation
6. Reagent; 5 uL; CellTiter Glo reagent
7. Time; 30 min; Room Temperature
8. Detection; Luminescence; Viewlux plate reader
Keywords: cell viability, cytotoxicity, lymphoblastoid cell line, luminescence, NTPHTS, NTPHTS_NCGC, NIEHS, DSSTox, MLSMR, MLSCN, NIH Roadmap, qHTS, NCGC

[7] = Cell Viability - LYMP2-019 (AID 973); note: nearly all actives have a fitted effect of over 55% in size
In short: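 AC50 values come from Hill-equation fits of luminescent intracellular ATP (CellTiter-Glo, 30 min, room temperature) following 24 h compound exposure at 37 C. Cells: LYMP2-019 lymphoblastoid line, 2500 per well, in complete culture medium.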

[8] = Cell Viability - LYMP2-021 (AID 974); note: nearly all actives have a fitted effect of over 55% in size
In short: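 AC50 values come from Hill-equation fits to CellTiter-Glo luminescence (ATP content), read after 24 hour compound exposure at 37 C of 2500 LYMP2-021 lymphoblastoid cells/well; tetraoctylammonium bromide as positive control.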

[9] = Cell Viability - LYMP2-023 (AID 975)
In short: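 Intracellular ATP, read by CellTiter-Glo luminescence, reports viability after 24 hr compound exposure at 37 C. 2500 lymphoblastoid cells/well (LYMP2-023) seeded 5 hr beforehand; Hill fits give AC50; positive control tetraoctylammonium bromide.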

[10] = Cell Viability - LYMP2-004 (AID 966); note: nearly all actives have a fitted effect of over 65% in size
In short: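 AC50 values come from Hill modelling of concentration-dependent loss of intracellular ATP, measured by CellTiter-Glo luminescence. Human LYMP2-004 lymphoblastoid cells (2500/well) were exposed to compound for 24 h at 37 C.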

Measured: outcome

NC(=O)c1cnccn1
inactive: [1] | [2] | [3] | [4] | [5] | [6] | [7] | [8] | [9]

NS(=O)(=O)c1cc2c(cc1Cl)NC=NS2(=O)=O
inactive: [10] | [1] | [2] | [3] | [4] | [5] | [6] | [7] | [8] | [9]

O=c1[nH]cnc2[nH]ncc12
inactive: [10] | [1] | [2] | [3] | [4] | [5] | [6] | [7] | [8] | [9]

CC(=O)Oc1ccccc1C(=O)O
inactive: [10] | [1] | [2] | [3] | [4] | [5] | [6] | [7] | [8] | [9]

CCCC(CCC)C(=O)O
inactive: [10] | [1] | [2] | [3] | [4] | [5] | [6] | [7] | [8] | [9]

NC(N)=NC(=O)c1nc(Cl)c(N)nc1N
inactive: [10] | [1] | [2] | [3] | [4] | [5] | [6] | [7] | [8] | [9]
